From PubChem BioAssay
The source made the active and inactive calls.

Tests used:
[1] = compound effects on lung adenocarcinoma cell viability – A549, calcein-AM fluorescence, 48 h, basal, profiling panel (AID 1162); conditions: higher = more signal
[2] = compound effects on differentiated 3T3-L1 adipocyte viability – cell-based, 3T3-L1 adipocytes, calcein-AM fluorescence, 48 h, basal, profiling panel (AID 1163); conditions: 3T3-L1 adipocytes viability, higher = more signal
[3] = compound effects on hepatocellular carcinoma cell viability – HepG2, calcein-AM fluorescence, 48 h, basal, profiling panel (AID 1164); conditions: higher = more signal
[4] = compound effects on multiple myeloma cell viability – MM1S, calcein-AM fluorescence, 48 h, basal, profiling panel (AID 1165); conditions: higher = more signal
[5] = calcein-AM signal in unstimulated myeloma cells – cell-based, calcein-AM fluorescence, 48 h, PK04 Diversity Set, profiling panel (AID 1166); conditions: RPMI8226 myeloma viability, higher = more signal;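 note: cells grown under basal conditions without added stimulus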
[6] = JC-1 mitochondrial signal, unstimulated HepG2 cells – cell-based, JC-1 fluorescence, 24 h, 100 nL compound, profiling panel (AID 1167); conditions: HepG2 mitochondrial potential, higher = more signal
[7] = JC-1 mitochondrial signal, unstimulated adipocytes – cell-based, JC-1 fluorescence, 3T3-L1 adipocytes, 24 h, 100 nL compound, profiling panel (AID 1168); conditions: JC-1 mitochondrial fluorescence, higher = more signal, called active from +8 up or from −8 down
[8] = JC-1 mitochondrial signal, unstimulated myeloma cells – cell-based, JC-1 fluorescence, RPMI8226, 24 h, 100 nL compound, profiling panel (AID 1169); conditions: JC-1 mitochondrial potential fluorescence, higher = more signal
[9] = JC-1 mitochondrial signal, unstimulated MM1S myeloma – cell-based, JC-1 fluorescence, 24 h, 100 nL compound, profiling panel (AID 1170); conditions: MM1S mitochondrial potential, higher = more signal
[10] = resazurin metabolic signal in A549 cells – cell-based, resazurin fluorescence, 24 h, PK04 Diversity Set, profiling panel (AID 1171); conditions: A549 viability, higher = more signal, called active from +8 up or from −8 down
Note: test concentration not given here.

Row | Compound | z-score [1] | z-score [2] | z-score [3] | z-score [4] | z-score [5] | z-score [6] | z-score [7] | z-score [8] | z-score [9] | z-score [10]
1 | Cc1ccc([C@H]2C(C(=O)O)=C[C@@H](C)N2S(=O)(=O)c2ccc(C)cc2)cc1 | -0.464 | 0.644 | -0.173 | -1.35 | -0.808 | -1.15 | -0.642 (inactive) | -0.187 | 0.249 | -0.16 (inactive)
2 | C=C[C@@H](COC(C)=O)N(Cc1ccc([N+](=O)[O-])cc1)S(=O)(=O)c1ccc(Br)cc1 | 1.97 | -0.306 | 0.452 | 1.3 | 0.647 | 0.64 | 0.0569 (inactive) | 0.667 | 0.198 | 2.05 (inactive)
3 | C=CCN1C(=O)[C@]2(O[C@H](CCO)[C@@H]([Si](C)(C)c3ccc(OC)cc3)[C@@H]2C)c2cc(NC(=O)[C@H](C)O)ccc21 | -1.18 | 0.449 | -1.92 | -2.85 | -4.33 | -1.55 | -0.612 (inactive) | -1.03 | -0.061 | -0.848 (inactive)
4 | [N-]=[N+]=NCc1ccccc1C[C@@]1(C(=O)N2CCOCC2)N=C(c2ccc(OCCCO)cc2)O[C@@H]1c1ccccc1CN=[N+]=[N-] | 0.052 | -0.19 | 1.29 | -0.757 | -2.91 | 0.883 | 0.612 (inactive) | -0.997 | -1.15 | -1.46 (inactive)
5 | COC(=O)c1ccc(C(O)C2C=CC3C(=O)N(C)C(=O)C3N2NC(=O)OC(C)(C)C)o1 (stereo not given) | 0.441 | -0.425 | 0.0285 | -0.978 | -0.342 | -1.28 | -0.429 (inactive) | -0.535 | 0.395 | 0.347 (inactive)
6 | COCCCNC(=O)[C@@]1(c2ccc([N+](=O)[O-])cc2)CC(=O)N(CC23CC4CC(CC(C4)C2)C3)[C@@H]1c1ccc(CO)cc1 | -0.995 | 0.109 | 0.198 | -1.93 | -2.42 | 0.461 | -0.381 (inactive) | 0.0554 | -0.784 | -0.968 (inactive)
7 | CCC(CC)C(O)C1C=CC2C(=O)N(c3ccccc3)C(=O)C2N1Nc1ccc(C#N)cc1 (stereo not given) | 0.313 | -0.534 | -0.136 | 0.436 | -0.452 | -1.03 | -1.29 (inactive) | -0.659 | -0.0284 | 0.158 (inactive)
8 | O=C(CS)NCCCCCCNC(=O)[C@H]1C[C@H]2C(=O)NCC(=O)N2[C@H]1c1ccc(O)cc1 | 0.324 | 0.277 | 0.555 | -0.31 | 0.325 | -0.32 | -0.607 (inactive) | -0.645 | -0.459 | -0.27 (inactive)
9 | O=C1O[C@@H](c2ccccc2)[C@@H](c2ccccc2)N2[C@@H](c3ccc(OCCO)cc3)[C@]3(C(=O)Nc4ccccc43)[C@@H](C(=O)Nc3nc4ccccc4s3)[C@H]12 | -0.328 | -0.343 | 0.27 | -0.829 | -1.17 | -3.31 | 2.07 (inactive) | -1.05 | -1.86 | -1.4 (inactive)
10 | CC(C)=CCCC(C)=CC(O)C1C=CC2C(=O)N(c3ccccc3)C(=O)C2N1Nc1ccccc1 (stereo not given) | -0.846 | -1.34 | -0.731 | -1.77 | -1.02 | -2 | 0.224 (inactive) | -0.222 | -0.236 | -0.518 (inactive)
11 | C=C[C@@H](COC(C)=O)N(Cc1ccccc1[N+](=O)[O-])S(=O)(=O)c1ccc(Br)cc1 | 1.8 | 0.425 | -0.491 | -0.531 | 0.0618 | -0.464 | -0.34 (inactive) | -0.872 | -0.189 | -1.61 (inactive)
12 | C#CCN(C(/C=C/c1ccccc1)CO)C(C(=O)O)c1ccccc1 (stereo not given) | -0.341 | 1.45 | -0.996 | -0.659 | -1.23 | 0.277 | 1.08 (inactive) | -0.782 | 0.0117 | -0.668 (inactive)
13 | O=C1c2ccccc2[C@@]2(Cc3ccccc3N(Cc3ccccc3)C2=O)[C@H](c2ccc(CO)cc2)N1C1CCCCC1 | -0.774 | -0.752 | -0.466 | -0.144 | -0.977 | -0.689 | 0.604 (inactive) | -0.582 | -1.32 | -0.022 (inactive)
